{"source": "paper PMC7862700", "about": "“An all-to-all approach to the identification of sequence-specific readers for epigenetic DNA modifications on cytosine”", "experiment_in_all_cases": "DAPPL (digital affinity profiling via proximity ligation, sequencing); 10 mM Tris-HCl pH 7.5, 50 mM NaCl, 1 mM DTT, 4% glycerol, room temperature, 30 min; GST-TFs on glutathione beads, 16-mer random dsDNA library, 0.1% formaldehyde crosslink after washing; high values mean tight binding", "key": {"[1]": {"biological_target": "T1, FLI1 (Homo sapiens, UniProt Q01543 1-452)", "T1 sequence": "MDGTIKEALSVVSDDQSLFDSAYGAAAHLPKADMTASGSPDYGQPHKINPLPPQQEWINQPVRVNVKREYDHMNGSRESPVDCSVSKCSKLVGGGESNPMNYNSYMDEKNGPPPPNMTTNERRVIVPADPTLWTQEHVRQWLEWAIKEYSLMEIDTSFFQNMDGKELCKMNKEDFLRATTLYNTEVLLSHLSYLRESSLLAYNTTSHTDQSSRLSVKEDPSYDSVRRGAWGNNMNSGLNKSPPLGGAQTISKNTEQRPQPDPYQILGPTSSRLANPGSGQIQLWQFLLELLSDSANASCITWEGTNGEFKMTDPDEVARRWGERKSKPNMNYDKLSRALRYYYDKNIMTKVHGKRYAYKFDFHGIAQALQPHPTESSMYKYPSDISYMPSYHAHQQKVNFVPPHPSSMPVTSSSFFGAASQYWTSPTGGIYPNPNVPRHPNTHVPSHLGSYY", "conditions": "protein: recombinant; tags: N-terminal GST; dsDNA, one strand shown", "in_short": "(§1)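 After expression in yeast as GST fusions, human transcription factors were bound to glutathione beads, DNA-barcoded and mixed with a tag-only sample. The pools were incubated with 200 nmole of a 16-mer random double-stranded DNA library in Tris/NaCl/DTT/glycerol buffer (30 min, room temperature), washed and crosslinked with 0.1% formaldehyde. Proximity ligation with BsaI/T4 ligase ran for 1 h at 37 °C, before PCR amplification and sequencing on an Illumina NextSeq500. Binding signal is a hexamer's read frequency for a factor divided by its frequency for the tag-only sample.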"}, "[2]": {"biological_target": "T2, GABPA (Homo sapiens, UniProt Q06546 1-454)", "T2 sequence": "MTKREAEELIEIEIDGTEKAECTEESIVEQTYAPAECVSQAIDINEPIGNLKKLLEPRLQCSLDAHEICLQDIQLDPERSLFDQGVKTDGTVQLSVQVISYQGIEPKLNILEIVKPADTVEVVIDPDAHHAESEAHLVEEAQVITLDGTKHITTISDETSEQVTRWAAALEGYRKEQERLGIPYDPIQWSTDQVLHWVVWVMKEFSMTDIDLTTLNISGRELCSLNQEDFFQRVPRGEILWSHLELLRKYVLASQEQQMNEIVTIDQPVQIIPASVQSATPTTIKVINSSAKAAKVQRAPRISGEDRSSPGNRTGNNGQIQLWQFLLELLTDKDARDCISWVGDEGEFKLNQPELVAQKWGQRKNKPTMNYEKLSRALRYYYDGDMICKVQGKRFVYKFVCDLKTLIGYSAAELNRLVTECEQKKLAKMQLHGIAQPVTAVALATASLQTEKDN", "conditions": "protein: recombinant; tags: N-terminal GST; dsDNA, one strand shown", "in_short": "as §1"}, "[3]": {"biological_target": "T3, ERG (Homo sapiens, UniProt P11308 1-479)", "T3 sequence": "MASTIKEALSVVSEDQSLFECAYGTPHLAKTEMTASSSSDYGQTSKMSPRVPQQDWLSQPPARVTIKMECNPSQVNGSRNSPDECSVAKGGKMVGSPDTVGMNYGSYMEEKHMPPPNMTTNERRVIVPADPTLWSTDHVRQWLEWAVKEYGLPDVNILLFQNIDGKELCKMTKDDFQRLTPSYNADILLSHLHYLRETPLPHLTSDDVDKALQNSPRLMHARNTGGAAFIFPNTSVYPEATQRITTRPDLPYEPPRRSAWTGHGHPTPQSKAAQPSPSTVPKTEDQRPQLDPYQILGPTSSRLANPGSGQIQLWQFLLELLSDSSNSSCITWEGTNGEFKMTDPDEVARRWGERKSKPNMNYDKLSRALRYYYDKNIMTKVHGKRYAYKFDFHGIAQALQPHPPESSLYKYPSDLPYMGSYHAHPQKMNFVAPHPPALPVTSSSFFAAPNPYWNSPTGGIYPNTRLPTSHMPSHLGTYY", "conditions": "protein: recombinant; tags: N-terminal GST; dsDNA, one strand shown", "in_short": "as §1"}, "[4]": {"biological_target": "ELF1 (Homo sapiens, UniProt P32519 1-619)", "sequence (P32519 whole entry)": "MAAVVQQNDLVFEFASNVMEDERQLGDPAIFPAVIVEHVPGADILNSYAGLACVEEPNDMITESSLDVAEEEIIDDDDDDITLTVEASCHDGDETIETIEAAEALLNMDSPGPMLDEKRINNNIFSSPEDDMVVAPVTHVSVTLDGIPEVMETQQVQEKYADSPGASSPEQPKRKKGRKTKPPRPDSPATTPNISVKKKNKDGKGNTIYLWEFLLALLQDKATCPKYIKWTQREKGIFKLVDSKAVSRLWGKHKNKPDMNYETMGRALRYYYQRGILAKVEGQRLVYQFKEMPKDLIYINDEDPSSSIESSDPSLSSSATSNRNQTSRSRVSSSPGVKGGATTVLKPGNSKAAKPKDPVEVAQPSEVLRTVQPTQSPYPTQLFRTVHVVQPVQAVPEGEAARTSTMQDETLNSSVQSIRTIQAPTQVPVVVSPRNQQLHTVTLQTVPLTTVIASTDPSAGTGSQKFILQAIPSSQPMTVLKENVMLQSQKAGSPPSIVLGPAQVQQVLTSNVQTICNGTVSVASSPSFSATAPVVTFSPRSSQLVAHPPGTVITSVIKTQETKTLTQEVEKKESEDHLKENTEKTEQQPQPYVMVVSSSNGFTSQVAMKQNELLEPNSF", "conditions": "protein: recombinant; tags: N-terminal GST; dsDNA, one strand shown", "in_short": "as §1"}, "[5]": {"biological_target": "T4, EHF (Homo sapiens, UniProt Q9NZC4 1-300)", "T4 sequence": "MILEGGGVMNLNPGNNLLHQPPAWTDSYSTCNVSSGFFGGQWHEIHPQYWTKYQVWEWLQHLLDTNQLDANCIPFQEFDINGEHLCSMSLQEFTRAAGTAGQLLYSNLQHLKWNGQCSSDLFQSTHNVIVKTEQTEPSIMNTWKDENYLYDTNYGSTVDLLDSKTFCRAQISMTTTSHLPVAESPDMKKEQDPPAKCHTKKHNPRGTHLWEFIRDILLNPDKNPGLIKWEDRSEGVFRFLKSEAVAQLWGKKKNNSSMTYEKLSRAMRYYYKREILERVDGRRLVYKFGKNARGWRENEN", "conditions": "protein: recombinant; tags: N-terminal GST; dsDNA, one strand shown", "in_short": "as §1"}, "[6]": {"biological_target": "SPI1 (Homo sapiens, UniProt P17947 1-270)", "conditions": "protein: recombinant; tags: N-terminal GST; dsDNA, one strand shown", "in_short": "as §1"}, "[7]": {"biological_target": "SPIB (Homo sapiens, UniProt Q01892 1-262)", "sequence (Q01892 whole entry)": "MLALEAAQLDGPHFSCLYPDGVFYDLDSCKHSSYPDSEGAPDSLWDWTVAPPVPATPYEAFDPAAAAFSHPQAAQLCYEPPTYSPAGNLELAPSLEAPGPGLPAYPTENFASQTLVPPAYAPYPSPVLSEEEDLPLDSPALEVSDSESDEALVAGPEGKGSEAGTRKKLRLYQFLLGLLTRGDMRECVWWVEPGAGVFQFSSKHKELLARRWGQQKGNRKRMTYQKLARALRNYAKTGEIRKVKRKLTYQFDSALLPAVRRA", "conditions": "protein: recombinant; tags: N-terminal GST; dsDNA, one strand shown", "in_short": "as §1"}, "[8]": {"biological_target": "T5, FEV (Homo sapiens, UniProt Q99581 1-238)", "T5 sequence": "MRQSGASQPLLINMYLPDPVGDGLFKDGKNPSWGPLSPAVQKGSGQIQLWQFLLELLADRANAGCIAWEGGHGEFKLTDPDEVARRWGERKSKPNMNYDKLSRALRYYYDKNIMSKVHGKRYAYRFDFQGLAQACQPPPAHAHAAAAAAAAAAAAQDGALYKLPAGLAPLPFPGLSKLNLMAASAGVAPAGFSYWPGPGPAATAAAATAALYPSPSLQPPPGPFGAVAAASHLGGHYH", "conditions": "protein: recombinant; tags: N-terminal GST; dsDNA, one strand shown", "in_short": "as §1"}, "[9]": {"biological_target": "ETV5 (Homo sapiens, UniProt P41161 1-510)", "sequence (P41161 whole entry)": "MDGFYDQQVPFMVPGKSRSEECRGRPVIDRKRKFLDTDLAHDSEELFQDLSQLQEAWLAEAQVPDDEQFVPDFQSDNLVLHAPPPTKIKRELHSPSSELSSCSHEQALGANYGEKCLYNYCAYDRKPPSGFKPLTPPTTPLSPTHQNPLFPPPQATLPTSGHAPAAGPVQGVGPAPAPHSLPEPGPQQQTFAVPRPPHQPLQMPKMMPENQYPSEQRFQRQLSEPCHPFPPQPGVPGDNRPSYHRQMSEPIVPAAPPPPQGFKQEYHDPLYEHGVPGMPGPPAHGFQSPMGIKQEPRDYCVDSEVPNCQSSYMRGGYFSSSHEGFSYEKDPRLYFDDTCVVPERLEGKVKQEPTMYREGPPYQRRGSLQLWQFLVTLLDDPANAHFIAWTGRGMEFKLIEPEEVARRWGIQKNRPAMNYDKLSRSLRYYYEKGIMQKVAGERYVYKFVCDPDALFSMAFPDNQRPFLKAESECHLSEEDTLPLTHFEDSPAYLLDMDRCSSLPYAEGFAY", "conditions": "protein: recombinant; tags: N-terminal GST; dsDNA, one strand shown", "in_short": "as §1"}, "[10]": {"biological_target": "HSF1 (Homo sapiens, UniProt Q00613 1-529)", "sequence (Q00613 whole entry)": "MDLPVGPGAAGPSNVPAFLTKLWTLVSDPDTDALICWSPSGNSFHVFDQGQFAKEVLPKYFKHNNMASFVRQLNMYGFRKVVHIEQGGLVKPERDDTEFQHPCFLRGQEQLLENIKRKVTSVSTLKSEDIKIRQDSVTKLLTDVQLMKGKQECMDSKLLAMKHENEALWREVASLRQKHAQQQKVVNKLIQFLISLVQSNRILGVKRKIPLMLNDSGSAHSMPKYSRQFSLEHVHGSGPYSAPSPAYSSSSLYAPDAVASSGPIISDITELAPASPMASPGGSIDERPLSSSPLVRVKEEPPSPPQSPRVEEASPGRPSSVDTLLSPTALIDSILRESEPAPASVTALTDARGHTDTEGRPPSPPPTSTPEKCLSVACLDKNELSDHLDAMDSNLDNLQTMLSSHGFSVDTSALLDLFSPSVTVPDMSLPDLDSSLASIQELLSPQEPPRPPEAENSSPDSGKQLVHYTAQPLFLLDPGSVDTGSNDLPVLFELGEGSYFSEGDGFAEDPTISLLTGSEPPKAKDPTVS", "conditions": "protein: recombinant; tags: N-terminal GST; chain copies: 3; dsDNA, one strand shown", "in_short": "as §1"}, "[11]": {"biological_target": "T6, SPIC (Homo sapiens, UniProt Q8N5J4 1-248)", "T6 sequence": "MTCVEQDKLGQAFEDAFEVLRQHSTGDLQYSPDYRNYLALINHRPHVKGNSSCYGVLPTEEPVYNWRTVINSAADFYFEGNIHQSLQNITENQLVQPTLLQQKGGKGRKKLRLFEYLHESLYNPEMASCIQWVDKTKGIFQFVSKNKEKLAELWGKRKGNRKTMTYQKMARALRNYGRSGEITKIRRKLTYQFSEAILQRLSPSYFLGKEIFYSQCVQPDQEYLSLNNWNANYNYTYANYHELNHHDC", "conditions": "protein: recombinant; tags: N-terminal GST; dsDNA, one strand shown", "in_short": "as §1"}, "[12]": {"biological_target": "ELF4 (Homo sapiens, UniProt Q99607 1-663)", "sequence (Q99607 whole entry)": "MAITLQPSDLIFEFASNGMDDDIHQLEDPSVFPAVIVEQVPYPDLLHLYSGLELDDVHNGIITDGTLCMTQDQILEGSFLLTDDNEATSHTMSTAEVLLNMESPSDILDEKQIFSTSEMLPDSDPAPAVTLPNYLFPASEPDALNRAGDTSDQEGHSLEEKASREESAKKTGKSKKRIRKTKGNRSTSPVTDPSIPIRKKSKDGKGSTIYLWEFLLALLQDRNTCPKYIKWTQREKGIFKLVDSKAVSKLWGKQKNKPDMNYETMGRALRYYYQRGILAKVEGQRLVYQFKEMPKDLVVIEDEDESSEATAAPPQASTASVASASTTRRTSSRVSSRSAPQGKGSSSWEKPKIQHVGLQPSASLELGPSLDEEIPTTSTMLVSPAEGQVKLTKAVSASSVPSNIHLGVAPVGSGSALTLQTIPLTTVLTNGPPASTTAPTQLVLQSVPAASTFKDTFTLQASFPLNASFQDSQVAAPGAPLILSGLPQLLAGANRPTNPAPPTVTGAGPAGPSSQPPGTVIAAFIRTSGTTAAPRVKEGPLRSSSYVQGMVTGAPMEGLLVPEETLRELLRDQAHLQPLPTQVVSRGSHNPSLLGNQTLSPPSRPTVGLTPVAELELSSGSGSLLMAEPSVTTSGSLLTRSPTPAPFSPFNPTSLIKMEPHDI", "conditions": "protein: recombinant; tags: N-terminal GST; dsDNA, one strand shown", "in_short": "as §1"}, "[13]": {"biological_target": "T7, ELK4 (Homo sapiens, UniProt P28324-2 1-405)", "T7 sequence": "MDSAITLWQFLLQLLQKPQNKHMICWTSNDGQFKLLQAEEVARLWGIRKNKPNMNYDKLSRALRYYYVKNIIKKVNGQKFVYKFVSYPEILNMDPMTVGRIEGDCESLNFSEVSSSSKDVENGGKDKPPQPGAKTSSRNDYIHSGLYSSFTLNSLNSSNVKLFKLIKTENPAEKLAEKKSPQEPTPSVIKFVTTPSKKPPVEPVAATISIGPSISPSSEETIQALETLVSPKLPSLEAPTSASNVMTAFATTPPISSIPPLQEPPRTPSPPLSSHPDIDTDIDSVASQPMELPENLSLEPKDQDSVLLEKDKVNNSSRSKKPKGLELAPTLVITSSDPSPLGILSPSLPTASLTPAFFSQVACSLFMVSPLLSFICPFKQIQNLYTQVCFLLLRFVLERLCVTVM", "conditions": "protein: recombinant; tags: N-terminal GST; dsDNA, one strand shown", "in_short": "as §1"}, "[14]": {"biological_target": "T8, ETV2 (Homo sapiens, UniProt O00321 1-342)", "T8 sequence": "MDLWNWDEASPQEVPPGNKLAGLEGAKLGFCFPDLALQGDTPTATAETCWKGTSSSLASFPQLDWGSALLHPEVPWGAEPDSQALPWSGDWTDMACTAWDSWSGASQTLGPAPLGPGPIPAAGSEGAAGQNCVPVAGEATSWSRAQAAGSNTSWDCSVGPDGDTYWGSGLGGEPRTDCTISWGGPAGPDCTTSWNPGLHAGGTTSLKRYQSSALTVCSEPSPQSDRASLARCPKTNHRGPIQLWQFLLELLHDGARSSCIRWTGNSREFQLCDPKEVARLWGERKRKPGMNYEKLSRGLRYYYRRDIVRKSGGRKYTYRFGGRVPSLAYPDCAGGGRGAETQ", "conditions": "protein: recombinant; tags: N-terminal GST; dsDNA, one strand shown", "in_short": "as §1"}, "[15]": {"biological_target": "T9, ELF3 (Homo sapiens, UniProt P78545 1-371)", "T9 sequence": "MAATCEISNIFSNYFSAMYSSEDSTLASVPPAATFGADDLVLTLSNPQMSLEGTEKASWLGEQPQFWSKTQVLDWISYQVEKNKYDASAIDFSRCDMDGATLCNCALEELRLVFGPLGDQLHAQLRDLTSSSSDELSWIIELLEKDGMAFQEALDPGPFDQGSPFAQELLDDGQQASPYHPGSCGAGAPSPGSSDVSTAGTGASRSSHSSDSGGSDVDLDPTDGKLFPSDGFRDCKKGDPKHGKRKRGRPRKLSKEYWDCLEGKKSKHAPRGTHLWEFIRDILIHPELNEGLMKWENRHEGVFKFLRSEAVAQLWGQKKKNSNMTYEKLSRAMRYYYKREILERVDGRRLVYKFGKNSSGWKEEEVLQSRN", "conditions": "protein: recombinant; tags: N-terminal GST; dsDNA, one strand shown", "in_short": "as §1"}, "[16]": {"biological_target": "CRX (Homo sapiens, UniProt O43186 1-299)", "sequence (O43186 whole entry)": "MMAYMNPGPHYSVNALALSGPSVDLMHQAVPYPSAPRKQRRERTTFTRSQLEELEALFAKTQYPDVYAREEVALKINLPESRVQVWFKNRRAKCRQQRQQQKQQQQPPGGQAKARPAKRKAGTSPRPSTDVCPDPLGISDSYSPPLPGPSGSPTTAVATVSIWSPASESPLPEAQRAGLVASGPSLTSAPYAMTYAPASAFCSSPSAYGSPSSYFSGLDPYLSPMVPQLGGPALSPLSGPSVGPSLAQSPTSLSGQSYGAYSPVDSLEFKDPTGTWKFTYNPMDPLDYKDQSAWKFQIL", "conditions": "protein: recombinant; tags: N-terminal GST; dsDNA, one strand shown", "in_short": "as §1"}, "[17]": {"biological_target": "ETV1 (Homo sapiens, UniProt P50549 1-477)", "sequence (P50549 whole entry)": "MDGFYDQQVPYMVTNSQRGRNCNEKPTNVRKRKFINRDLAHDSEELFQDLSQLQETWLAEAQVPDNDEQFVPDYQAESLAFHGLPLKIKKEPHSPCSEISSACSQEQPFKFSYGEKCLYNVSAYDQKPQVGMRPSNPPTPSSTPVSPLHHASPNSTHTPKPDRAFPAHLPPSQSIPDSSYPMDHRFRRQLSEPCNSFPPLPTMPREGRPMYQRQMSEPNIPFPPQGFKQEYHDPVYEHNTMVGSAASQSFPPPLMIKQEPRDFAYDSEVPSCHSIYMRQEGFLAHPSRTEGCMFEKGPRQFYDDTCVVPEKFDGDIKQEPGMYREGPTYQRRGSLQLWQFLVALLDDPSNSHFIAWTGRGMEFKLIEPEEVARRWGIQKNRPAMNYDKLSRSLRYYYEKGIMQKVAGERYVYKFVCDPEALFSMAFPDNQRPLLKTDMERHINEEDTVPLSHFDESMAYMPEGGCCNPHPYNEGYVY", "conditions": "protein: recombinant; tags: N-terminal GST; dsDNA, one strand shown", "in_short": "as §1"}}, "data": [{"sequence": "TTTGAG", "values": [{"measurement": "binding signal", "setting": "[1]", "result": "1.13 fold enrichment (6-mer frequency, TF over GST control)"}, {"measurement": "binding signal", "setting": "[2]", "result": "1.28 fold enrichment (6-mer frequency, TF over GST control)"}, {"measurement": "binding signal", "setting": "[3]", "result": "1.05 fold enrichment (6-mer frequency, TF over GST control)"}, {"measurement": "binding signal", "setting": "[4]", "result": "1.13 fold enrichment (6-mer frequency, TF over GST control)"}, {"measurement": "binding signal", "setting": "[5]", "result": "1.09 fold enrichment (6-mer frequency, TF over GST control)"}, {"measurement": "binding signal", "setting": "[6]", "result": "1.16 fold enrichment (6-mer frequency, TF over GST control)"}, {"measurement": "binding signal", "setting": "[7]", "result": "1.12 fold enrichment (6-mer frequency, TF over GST control)"}, {"measurement": "binding signal", "setting": "[8]", "result": "1.03 fold enrichment (6-mer frequency, TF over GST control)"}, {"measurement": "binding signal", "setting": "[9]", "result": "1.02 fold enrichment (6-mer frequency, TF over GST control)"}, {"measurement": "binding signal", "setting": "[10]", "result": "1.1 fold enrichment (6-mer frequency, TF over GST control)"}, {"measurement": "binding signal", "setting": "[11]", "result": "1.36 fold enrichment (6-mer frequency, TF over GST control)"}, {"measurement": "binding signal", "setting": "[12]", "result": "1.02 fold enrichment (6-mer frequency, TF over GST control)"}, {"measurement": "binding signal", "setting": "[13]", "result": "1.23 fold enrichment (6-mer frequency, TF over GST control)"}, {"measurement": "binding signal", "setting": "[14]", "result": "1.04 fold enrichment (6-mer frequency, TF over GST control)"}, {"measurement": "binding signal", "setting": "[15]", "result": "1.08 fold enrichment (6-mer frequency, TF over GST control)"}, {"measurement": "binding signal", "setting": "[16]", "result": "1.23 fold enrichment (6-mer frequency, TF over GST control)"}, {"measurement": "binding signal", "setting": "[17]", "result": "1.14 fold enrichment (6-mer frequency, TF over GST control)"}]}]}
